# Shown are actives, neighbours in structure and some others; about 2.9% of the full set was active somewhere.
# Integrin act MD – integrin-mediated muscular dystrophy alleviation activation; 350,000 compounds, 0.064% hits; Potency, µM (highest dose often 38.3 µM), for inactives: top-dose activation, most hits filed as activators; alpha7betagal myoblasts, beta-gal FDG fluorescence, 48 h; active = well fitted activation curve with a large enough effect; inconclusive = small, poorly fitted or top-dose-only effect; inactive = no such curve, though single readings can be large or run the other way;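 also: potency is read from the fitted curve at half-maximal effect; 100% = response of the positive control SU9516; nearly all actives have a fitted effect of over 60% in size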
#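 Alpha7betagal+/- myoblasts (passage 13) were plated 16-24 hr, then exposed to compounds (1:260 dilution of DMSO stock) for 48 hours at 37C. After MPER lysis, β-galactosidase reporter activity was read as FDG fluorescence (ex 480/em 540) after 30 minutes.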
# D3 ag – agonists of human D3 dopamine receptor; P35462; max activation, %; AID 652048; 410,000 compounds, 0.58% hits; D3R DiscoveRx beta-arrestin cells, luminescence, 90 min; in the data active = max activation above about 30%; also: 0% is about no effect
# Target sequence (P35462 whole entry, looked up): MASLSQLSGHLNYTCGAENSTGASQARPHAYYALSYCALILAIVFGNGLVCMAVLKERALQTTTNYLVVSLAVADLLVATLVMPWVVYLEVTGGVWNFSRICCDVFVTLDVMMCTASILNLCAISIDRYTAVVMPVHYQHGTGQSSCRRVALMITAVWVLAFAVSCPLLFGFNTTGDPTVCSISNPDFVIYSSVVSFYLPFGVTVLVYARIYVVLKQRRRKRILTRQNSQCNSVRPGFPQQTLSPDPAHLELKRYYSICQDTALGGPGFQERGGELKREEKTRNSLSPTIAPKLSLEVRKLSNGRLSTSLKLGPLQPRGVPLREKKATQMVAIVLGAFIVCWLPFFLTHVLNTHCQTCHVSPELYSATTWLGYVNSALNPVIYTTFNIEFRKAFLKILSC
#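 Agonist mode: compounds and dopamine controls were applied to plated cells for 90 min at 37 degrees C after an overnight attachment at 1500 cells/well. Luminescent read-out followed 30 - 60 minutes at room temperature with DiscoveRx detection reagent.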
# DRD3 antagonist – antagonists of human D3 dopamine receptor. D3R cells, DiscoveRx beta-arrestin luminescence, antagonist mode; hits give low values. AID 652054. 360,000 compounds, 2.5% hits. P35462. max response, negative = inhibition, %; in the data active = max response below about -50%; inconclusive = no clear call, values can overlap the other calls; also: % is scaled to controls: 0 for no effect and ±100 for the full control effect
#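 Cells expressing the human receptor were seeded at 1500 cells/well, incubated overnight at 37 degrees C in 5% CO2, then exposed to library compounds with dopamine controls for 90 minutes at 37 degrees C before luminescent detection.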
# Active calls of the source: *; ? = inconclusive; . = no result given.
SMILES,Integrin act MD,D3 ag,DRD3 antagonist
CCCC(=O)Nc1ccc(NC(=O)CCc2ccccc2)cn1,-51.6%,5.7,-56.0*
O=C(C1CCCN(Cc2ccccc2)C1)N1CCCCC1 (centres undefined),1.5%,-3.0,52.4
Cc1nn(-c2ccccc2)c(=S)n1-c1ccccc1,-36.8%,-4.0,20.7
CCOC(=O)C1(C)CCN1C(=O)c1c(F)cccc1F (centres undefined),.,4.7,37.5
O=[N+]([O-])c1cccc(/C=N\N2CCN(Cc3ccccc3Cl)CC2)c1,4.3%,-0.8,-77.9*
COC[C@H]1CCCN1c1ccc2c(c1)O[C@@H](COCc1ccccc1)CN([C@@H](C)c1ccccc1)S2(=O)=O,.,2.2,-13.3
O=C(Nc1ccc(Cl)cn1)c1cccc(S(=O)(=O)N2CCCC2)c1,-14.5%,8.2,8.1
Cc1ccc(-c2nc(CN(Cc3cnn(C)c3)C(C)C)c(C)o2)o1,-19.0%,-4.4,11.1
Nc1ccnn1-c1ccccc1,-14.4%,-2.1,-3.5
CCOC(=O)c1ccc(NC(=O)COc2ccccc2CNCCO)cc1,?,-15.9,5.3
COC(=O)c1ccccc1OCCN1CCCCCC1,4.4%,-23.3,-56.9*
COc1ccc2c(=O)cc(CO)oc2c1,38.7%,37.7*,0.0
Cc1ccc2c(c1)N(C(=O)CCC(=O)NCc1cccc(F)c1)CCO2,6.1%,-4.6,0.4
COc1cc(C(=O)Nc2ccc(NC(=O)C(C)C)nc2)cc(OC)c1OC,-10.8%,-4.3,-7.6
COc1ccc(N=C2SCC(=O)N2CCc2ccc(OC)c(OC)c2)cc1,0.0%,-6.0,21.3
COc1ccc(C(=O)Nc2nnc(SCC(=O)NC3CC3)s2)cc1,10.8%,8.6,-13.6
COc1cc2[nH]c(=O)n(CCC(=O)NCCCN3CCN(c4ccccc4F)CC3)c(=O)c2cc1OC,3.6%,30.4*,?
Cc1ccc(S(=O)(=O)N/N=C2/CC(c3ccccc3)Oc3ccccc32)cc1[N+](=O)[O-] (centres undefined),16.8%,-4.3,-82.7*
CCC1CN(C(=O)N2CCC(C(=O)NCc3ccc(C)o3)CC2)c2cc(C)ccc2O1 (centres undefined),-48.9%,0.3,4.0
Cc1nc([N+](=O)[O-])c(NCCO)n1Cc1ccccc1,1.3%,8.2,7.8
CC(C)c1ccc(CNCCCSc2ncccn2)cc1,-66.3%,-3.8,112.3
CCCOC1(C(F)(F)F)NC(=O)N(c2cccc(Cl)c2)C1=O (centres undefined),.,-19.2,.
COc1ccc(N2CCN(C(=O)CN=C3NS(=O)(=O)C(c4ccc(C)cc4)=C3C)CC2)cc1,-11.8%,-8.3,-79.1*
CCCCN(CCCC)C(=S)N/N=C/c1c(C)[nH]n(-c2ccccc2)c1=O,-21.5%,-41.1,-104.0*
CCOC(=O)c1c(C)c(C(=O)NCc2ccco2)c(C)n1C,-17.2%,1.1,9.0
SMILES,Integrin act MD,D3 ag,DRD3 antagonist
COCc1ccc(C(=O)N2CCC(CCC(=O)Nc3cccc(C)c3)CC2)s1,27.5%,0.4,-1.1
COCCn1c(SCCN2CCCCC2)nc2ccccc2c1=O,0.0%,-6.4,-65.4*
CCOC(=O)c1ccc(S(=O)(=O)N2CCN(C(=O)c3ccccn3)CC2)cc1,7.2%,-6.5,15.7
CCCn1cnc2c(sc3nc4c(cc32)CSC(C)(C)C4)c1=O,-0.1%,-7.7,-20.8
CC(C)(C)c1cc(-c2nc(N)nc(N)n2)c(O)c(C(C)(C)C)c1,-46.5%,47.9*,0.0
CS(=O)(=O)N(Cc1ccc(C(=O)NC2CCCC2)cc1)c1ccccc1,10µM*,2.0,-2.7
CCN(CC)CCCOC(=O)C(c1ccccc1)c1ccccc1,-13.9%,-53.5,-85.2*
Cc1c(NC(=O)C(C)OC(=O)c2nc(Cl)ccc2Cl)c(=O)n(-c2ccccc2)n1C (centres undefined),7.3%,2.6,9.4
COc1ccc(CCNC(=O)Cc2c(C)c3ccc(O)c(C)c3oc2=O)cc1OC,.,37.9*,.
O=C(O)CCN1C(=O)C2C3CC(C2C1=O)C1C(c2ccccc2)c2sc(=O)n(-c4ccccc4)c2SC31 (centres undefined),9.2%,-14.6,3.5
NS(=O)(=O)c1ccc(-c2ccc(/C=C3\NC(=S)NC3=O)o2)cc1,17.2%,43.2*,1.8
O=C(NCC(c1ccco1)N1CCCC1)c1sc2ccccc2c1Cl (centres undefined),21.9%,-19.9,-15.0
O=C(NCCN1CCN(c2ccccc2F)CC1)C1CCCN(S(=O)(=O)c2cnc[nH]2)C1 (centres undefined),-18.5%,26.6,-55.9*
CC1CC(C)CN(S(=O)(=O)c2ccc3c(c2)CC(C)N3C(=O)C2CCC2)C1 (centres undefined),?,0.1,-6.3
O=S(=O)(Nc1ccc(-n2cccc2)cc1)c1ccc(Cl)c(Cl)c1,-2.8%,-0.2,2.0
O=C1N(c2ccccc2C(F)(F)F)O[C@@]1(c1ccccc1)C1CCCC1,-14.1%,1.5,4.7
CC(=O)CCC(=O)CNC(=O)CC[C@H]1O[C@@H](n2ccc(=O)[nH]c2=O)[C@H](O)[C@@H]1O,.,-2.7,0.0
CN1CCN(C(=O)c2ccc3ccccc3c2)CC1,0.9%,-61.2,-82.6*
CCc1ccc(S(=O)(=O)NC(=S)NC2CCCCC2)cc1,31.9%,-4.6,-67.3*
CSCCC(N=C1NS(=O)(=O)c2ccccc21)C(=O)NCCc1ccccc1 (centres undefined),-3.1%,-9.2,?
O=C(CCC(=O)N1CCCCC1)Nc1ccc(Cl)c(Cl)c1,?,-11.6,0.0
COc1ccc(-c2cn(-c3ccccc3)nc2C(=O)O)cc1OC,6.8%,-2.7,-15.7
O=C(c1cc2ccccc2o1)N1CCN(Cc2ccc3c(c2)OCO3)CC1,10.7%,-19.9,-104.4*
Cc1noc2ncnc(Oc3ccc4ccccc4c3)c12,1.4%,7.8,36.2
CCOC(=O)c1nnn(-c2nonc2N)c1CS(=O)(=O)c1ccccc1,9.1%,-1.9,-4.4
SMILES,Integrin act MD,D3 ag,DRD3 antagonist
CCC(CC)C(=O)N(C)c1c(C)nc2c(OCCOc3ccc(F)cc3)cccn12,.,14.5,14.7
O=S(=O)(Nc1cccc2ncccc12)c1cccs1,-48.8%,-19.2,-68.6*
COc1ccc(C(=O)N/C(=C\c2cn(C)c3ccccc23)C(=O)OCC(C)C)cc1,-20.8%,-0.7,23.1
O=C(Nc1nccs1)c1cc(-c2ccco2)nc2ccccc12,-14.7%,7.6,5.6
O=C(C[n+]1ccc2ccccc2c1)c1ccc2ccc3ccccc3c2c1,.,-15.5,-78.0*
CC1Cc2ccccc2N1C(=O)Cn1cc(C(F)(F)F)ccc1=O (centres undefined),12.2%,-13.8,-117.0*
Cc1ccc(S(=O)(=O)NNC(=O)C2CCN(S(=O)(=O)c3ccc(C)cc3)CC2)cc1,1.4%,-5.7,-6.9
CN(CC(=O)Nc1ccc(OC(F)(F)F)cc1)C(=O)/C=C/c1cc2c(cc1[N+](=O)[O-])OCO2,-12.3%,-30.3,-94.6*
Cc1csc2cc(-c3cccc([N+](=O)[O-])c3)c(-c3cccc([N+](=O)[O-])c3)c[n+]12,?,-23.1,-60.6*
O=S(=O)(c1ccc(Cl)cc1)N1CCC(c2nc3ccccc3[nH]2)CC1,-28.2%,15.8,-16.9
O=C(c1ccc(Cl)cc1)c1ccc(CN2C(=O)c3ccccc3C2=O)o1,8.8%,-4.8,-64.4*

# Screening results as filed in PubChem BioAssay.
